{"source": "PubChem BioAssay (NCI)", "note": "This is part of a sample that, as a whole, favours compounds with a hit. Of some 83,000 tested, about 20% had one in any assay.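 A percent growth of 40 corresponds to 60% growth inhibition; 0 means no net growth; -100 means all cells died. Active threshold: below 10.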 Values without a mark were called inactive. Active and inactive are the calls of the source.", "data": [{"tested_on": "MDA-MB-468 breast", "assay": "NCI-60 one-dose screen, 48 h (100 = growth as untreated, 0 = no growth, -100 = all killed)", "settings": "10 µM unless noted", "values": [{"smiles": "Cc1cn(C2CCCCO2)c(=O)nc1NO", "note": "(stereo not given)", "growth": "65%"}, {"smiles": "O=[N+]([O-])c1cccc(-c2nc3sccn3c2-c2ccnc(NCCCNS(=O)(=O)c3ccc(C(F)(F)F)cc3)n2)c1", "growth": "22.8%"}, {"smiles": "Cc1oc2nc[nH]c(=O)c2c1C(=O)/C=C/c1ccc(Cl)cc1", "growth": "10.6%"}, {"smiles": "CC(C)OC(=O)Nc1cc(F)c(F)cc1F", "growth": "84%"}, {"smiles": "NNc1c2ccccc2nc2ccccc12", "growth": "16.4%"}, {"smiles": "CCOC(C)(c1ccc(Cl)cc1)C1CCNCC1", "note": "(stereo not given)", "growth": "90.9%"}, {"smiles": "CN(C)CCn1c2ccc(Br)cc2c2nc3ccccc3nc21", "growth": "13%"}, {"smiles": "COc1cc(-c2nc3ccccc3[nH]2)ccc1OCc1nnc(-c2ccc(Br)cc2)o1", "growth": "80.5%"}, {"smiles": "Fc1ccc(NCc2nnc(-c3ccc(Cl)cc3)o2)cc1", "growth": "56.9%"}, {"smiles": "C(=N/Nc1ncnc2nc[nH]c12)/c1ccccn1", "growth": "-27.3% (active)"}, {"smiles": "Cc1cc(NC(=O)CNc2nc(Oc3ccc(F)cc3)nc(-c3ccc(F)cc3)n2)ccc1Cl", "growth": "92.5%"}, {"smiles": "CCN1C(=S)N(CC)C2C1NC(=S)N2/N=C/C=C/c1ccccc1OC", "note": "(stereo not given)", "growth": "9.04% (active)"}, {"smiles": "O=C(Nc1ccccc1)Nc1cccc(Oc2nnc(Cl)c3ccccc23)c1", "growth": "0.467% (active)"}, {"smiles": "O=C(C1=Cc2cc3ccccc3n2Cc2cnnn21)c1ccccc1", "growth": "5.98% (active)"}, {"smiles": "CCN(CCCCCCCCCCN1CC(=O)N(CCCCCCCCCCN(CC)Cc2ccccc2OC)CC1=O)Cc1ccccc1OC", "growth": "-87.8% (active)"}, {"smiles": "COc1ccc(N)c(S)c1", "growth": "97.3%"}, {"smiles": "CN1CCN(Cc2ccc(NC(=O)c3cncc(C#Cc4cnn5cccnc45)c3)cc2C(F)(F)F)CC1", "growth": "25.4%"}, {"smiles": "Cn1c(NCCc2ccc(O)c(O)c2)nc2c1c(=O)n(Cc1ccc(Cl)c(Cl)c1)c(=O)n2C", "growth": "49.4%"}, {"smiles": "CCNC(=O)Oc1ccc(/C(=C(/CC)Cc2ccccc2)c2ccc(OCCN3CCCC3)cc2)cc1", "growth": "87.5%"}, {"smiles": "COc1cc2c(c(OC)c1OC)CCC(c1cccc(C(=O)Nc3ccccc3Br)c1)O2", "note": "(stereo not given)", "growth": "85.2%"}, {"smiles": "CSc1nc(NCCN2CCOCC2)c(C#N)c(-c2cccc([N+](=O)[O-])c2)n1", "growth": "113%"}, {"smiles": "COc1ccc(-n2c(SCc3nnc(NC(=O)c4ccc(Br)cc4)s3)nc3cc(OC)c(OC)cc3c2=O)cc1", "growth": "93.6%"}, {"smiles": "COc1ccc(S(=O)(=O)n2c3ccccc3n3ncc(-c4nnc(C)o4)c23)cc1", "growth": "-19.5% (active)"}, {"smiles": "CCCCCCCCCCCCCCCCCC1=NCCN1CCNC(C)=O", "growth": "114%"}, {"smiles": "COc1cc(C2C(C(=O)OCc3ccccc3)=C(C)NC(C)=C2C(=O)OCc2ccccc2)cc(OC)c1OC", "growth": "11.6%"}, {"smiles": "Cc1nc2c(c(-c3ccccc3)n1)Cc1c(ccc3ccccc13)O2", "growth": "90.5%"}, {"smiles": "COc1ccc(CN(c2ccc(C)cc2)C2OC(=O)c3ccccc32)cc1OC", "note": "(stereo not given)", "growth": "90.2%"}, {"smiles": "CC1=Nc2cnc(Nc3ccc(N4CCCCC4)cc3)nc2Nc2ccccc21", "growth": "54.9%"}, {"smiles": "C1CCC(C(CC2CCCCN2)C2CCCCC2)CC1", "note": "(stereo not given)", "growth": "-90.1% (active)"}, {"smiles": "CC(C)=CCC[C@H](C)c1ccc(C)c2c1OCN(CCO)C2", "growth": "82.5%"}, {"smiles": "CCOc1ccc2c(c1)CN(Cc1ccc(Cl)cc1)CO2", "growth": "57.2%"}, {"smiles": "Nc1ccc(C2=NN(C(=O)c3cc(-c4ccc(Cl)cc4)nc4ccccc34)C(c3ccc(Cl)cc3)C2)cc1", "note": "(stereo not given)", "growth": "7.85% (active)"}, {"smiles": "Cc1cc(O)cc(-c2nn(C)cc2-c2cc(N3CCOCC3)nc(-c3cccnc3)n2)c1", "growth": "-3.22% (active)"}, {"smiles": "Cn1cc(-c2nc(N)nnc2-c2c[nH]c3ccc(Br)cc23)c2cc(F)ccc21", "growth": "75.5%"}, {"smiles": "CCOC(=O)C1=C(C)NC(C)=C(C(=O)OCC)C1c1cc(Br)c(O)c(OC)c1", "growth": "20.4%"}, {"smiles": "CNC(=O)c1cc(COc2nnc(Nc3ccc(Cl)cc3)c3ccoc23)ccn1", "growth": "65%"}, {"smiles": "COc1cc(-c2nc3occn3c2-c2ccnc(NCCNS(=O)(=O)c3ccc(Cl)cc3)n2)ccc1F", "growth": "63.1%"}, {"smiles": "Cc1cccc(NC(=O)N/C(N)=N/c2nc3ccccc3s2)c1", "growth": "17.8%"}, {"smiles": "CC(C)C[C@H](NC(=O)Cn1ccc2ccccc2c1=O)B(O)O", "growth": "0.399% (active)"}, {"smiles": "COc1ccc(-c2nc(N3CCN(C(=O)C4CCCCC4)CC3)c3c4c(sc3n2)CCCC4)cc1", "growth": "-17.4% (active)"}]}]}
